# The supplement of paper PMC10849652
# Targets with a hit are over-represented here; the source holds about 8,800 in all. About 0.5% of all pairs of compound and target were hits. Values without a mark were called inactive.
# Tests used:
# Experiment in all cases: log2 fold change, soluble protein after heating vs DMSO (PISA); higher = thermal stabilisation; K562 lysate, 10 uM; active = over 0.2 and 3.5 SD of the protein, either way, in both replicates (recomputed)
# lapatinib = compound: CS(=O)(=O)CCNCc1ccc(-c2ccc3ncnc(Nc4ccc(OCc5cccc(F)c5)c(Cl)c4)c3c2)o1 [lapatinib]
# Procedure, shortened: (§1)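 The values are log-two fold changes in thermal stability compared with solvent controls and come from duplicates. They were obtained by TMTpro 16plex LC-MS/MS, with channel sums equalised, on the supernatant after 21,000xg for 90 min. That supernatant came from crude K562 extract at 1 mg/mL protein treated with 10 μM compound for 30 min, heated for 3 min across 48°C-58°C, pooled and brought to 0.5% NP-40 at 4°C.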
# pictilisib = compound: CS(=O)(=O)N1CCN(Cc2cc3nc(-c4cccc5[nH]ncc45)nc(N4CCOCC4)c3s2)CC1 [pictilisib]
# Procedure, shortened: as §1
# crizotinib = compound: C[C@@H](Oc1cc(-c2cnn(C3CCNCC3)c2)cnc1N)c1c(Cl)ccc(F)c1Cl [crizotinib]
# Procedure, shortened: as §1
# [1] = compound: C[C@H](C1=CC=C(C=C1)C(=O)NC2=C3C=CNC3=NC=C2)N
# Procedure, shortened: as §1
# duvelisib = compound: C[C@H](Nc1ncnc2nc[nH]c12)c1cc2cccc(Cl)c2c(=O)n1-c1ccccc1 [duvelisib]
# Procedure, shortened: as §1
# gandotinib = compound: Cc1cc(Nc2cc(CN3CCOCC3)c3nc(C)c(Cc4ccc(Cl)cc4F)n3n2)n[nH]1 [gandotinib]
# Procedure, shortened: as §1
# tozasertib = compound: Cc1cc(Nc2cc(N3CCN(C)CC3)nc(Sc3ccc(NC(=O)C4CC4)cc3)n2)n[nH]1 [tozasertib]
# Procedure, shortened: as §1
# doramapimod = compound: Cc1ccc(-n2nc(C(C)(C)C)cc2NC(=O)Nc2ccc(OCCN3CCOCC3)c3ccccc23)cc1 [doramapimod]
# Procedure, shortened: as §1
# bafetinib = compound: Cc1ccc(NC(=O)c2ccc(CN3CC[C@H](N(C)C)C3)c(C(F)(F)F)c2)cc1Nc1nccc(-c2cncnc2)n1 [bafetinib]
# Procedure, shortened: as §1
# [2] = compound: Cc1cccc(CC(=O)N2CCc3c2ccc(-c2cn(C)c4ncnc(N)c24)c3F)n1
# Procedure, shortened: as §1
# UniProt Q92564, sequence (Q92564 whole entry, looked up): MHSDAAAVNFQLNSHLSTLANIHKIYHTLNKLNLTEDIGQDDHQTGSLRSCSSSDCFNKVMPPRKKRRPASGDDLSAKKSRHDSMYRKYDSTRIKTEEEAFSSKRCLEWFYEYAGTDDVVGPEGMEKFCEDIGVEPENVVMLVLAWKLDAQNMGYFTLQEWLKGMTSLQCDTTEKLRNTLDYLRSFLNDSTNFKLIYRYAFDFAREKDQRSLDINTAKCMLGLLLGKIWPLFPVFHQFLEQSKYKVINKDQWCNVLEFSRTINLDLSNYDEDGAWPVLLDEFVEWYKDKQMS
# UniProt P17812, sequence (P17812 whole entry, looked up): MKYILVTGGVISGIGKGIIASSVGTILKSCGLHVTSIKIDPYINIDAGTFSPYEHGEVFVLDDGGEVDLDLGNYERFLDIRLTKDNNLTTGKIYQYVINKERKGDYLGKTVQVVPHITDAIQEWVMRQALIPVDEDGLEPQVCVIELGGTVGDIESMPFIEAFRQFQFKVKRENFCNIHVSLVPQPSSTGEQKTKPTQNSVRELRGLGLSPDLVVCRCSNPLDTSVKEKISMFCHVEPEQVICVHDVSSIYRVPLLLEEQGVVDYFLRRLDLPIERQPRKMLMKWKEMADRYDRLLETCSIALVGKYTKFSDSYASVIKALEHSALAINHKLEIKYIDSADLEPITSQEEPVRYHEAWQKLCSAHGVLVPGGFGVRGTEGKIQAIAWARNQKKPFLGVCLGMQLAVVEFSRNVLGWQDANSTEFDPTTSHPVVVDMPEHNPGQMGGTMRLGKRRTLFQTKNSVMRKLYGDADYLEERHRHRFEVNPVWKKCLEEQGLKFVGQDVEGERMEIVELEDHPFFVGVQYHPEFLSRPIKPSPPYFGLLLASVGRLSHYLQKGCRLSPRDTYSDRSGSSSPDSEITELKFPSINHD
# UniProt Q6UX07, sequence (Q6UX07 whole entry, looked up): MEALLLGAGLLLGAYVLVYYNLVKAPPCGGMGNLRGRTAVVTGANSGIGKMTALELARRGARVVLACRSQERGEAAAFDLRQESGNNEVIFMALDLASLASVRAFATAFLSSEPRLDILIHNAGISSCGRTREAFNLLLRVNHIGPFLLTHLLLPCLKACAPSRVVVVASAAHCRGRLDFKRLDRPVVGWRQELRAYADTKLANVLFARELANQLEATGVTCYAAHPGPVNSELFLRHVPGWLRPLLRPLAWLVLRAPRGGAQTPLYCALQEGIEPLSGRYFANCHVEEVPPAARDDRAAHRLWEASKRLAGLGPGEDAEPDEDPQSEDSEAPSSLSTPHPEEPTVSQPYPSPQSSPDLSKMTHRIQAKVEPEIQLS
# UniProt Q6PJW8, sequence (Q6PJW8 whole entry, looked up): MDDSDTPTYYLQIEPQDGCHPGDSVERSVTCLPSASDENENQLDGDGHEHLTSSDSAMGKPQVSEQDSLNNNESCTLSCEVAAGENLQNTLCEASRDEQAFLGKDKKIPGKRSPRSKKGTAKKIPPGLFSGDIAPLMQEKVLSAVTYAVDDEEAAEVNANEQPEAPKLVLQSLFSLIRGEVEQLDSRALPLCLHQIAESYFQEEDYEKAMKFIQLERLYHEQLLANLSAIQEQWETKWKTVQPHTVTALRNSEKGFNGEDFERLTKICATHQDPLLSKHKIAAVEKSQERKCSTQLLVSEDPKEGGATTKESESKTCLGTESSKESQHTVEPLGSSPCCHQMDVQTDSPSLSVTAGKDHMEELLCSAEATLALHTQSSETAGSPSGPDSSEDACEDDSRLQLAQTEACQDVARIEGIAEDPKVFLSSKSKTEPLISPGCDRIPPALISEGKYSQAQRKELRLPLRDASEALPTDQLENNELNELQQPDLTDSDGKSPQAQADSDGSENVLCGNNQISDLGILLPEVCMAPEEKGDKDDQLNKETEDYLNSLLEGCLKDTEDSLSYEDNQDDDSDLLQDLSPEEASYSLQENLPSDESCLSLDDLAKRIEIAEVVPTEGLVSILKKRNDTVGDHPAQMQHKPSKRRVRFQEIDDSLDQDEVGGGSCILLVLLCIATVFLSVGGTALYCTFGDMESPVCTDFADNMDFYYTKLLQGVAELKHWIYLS
# UniProt Q9Y2V7, sequence (Q9Y2V7 whole entry, looked up): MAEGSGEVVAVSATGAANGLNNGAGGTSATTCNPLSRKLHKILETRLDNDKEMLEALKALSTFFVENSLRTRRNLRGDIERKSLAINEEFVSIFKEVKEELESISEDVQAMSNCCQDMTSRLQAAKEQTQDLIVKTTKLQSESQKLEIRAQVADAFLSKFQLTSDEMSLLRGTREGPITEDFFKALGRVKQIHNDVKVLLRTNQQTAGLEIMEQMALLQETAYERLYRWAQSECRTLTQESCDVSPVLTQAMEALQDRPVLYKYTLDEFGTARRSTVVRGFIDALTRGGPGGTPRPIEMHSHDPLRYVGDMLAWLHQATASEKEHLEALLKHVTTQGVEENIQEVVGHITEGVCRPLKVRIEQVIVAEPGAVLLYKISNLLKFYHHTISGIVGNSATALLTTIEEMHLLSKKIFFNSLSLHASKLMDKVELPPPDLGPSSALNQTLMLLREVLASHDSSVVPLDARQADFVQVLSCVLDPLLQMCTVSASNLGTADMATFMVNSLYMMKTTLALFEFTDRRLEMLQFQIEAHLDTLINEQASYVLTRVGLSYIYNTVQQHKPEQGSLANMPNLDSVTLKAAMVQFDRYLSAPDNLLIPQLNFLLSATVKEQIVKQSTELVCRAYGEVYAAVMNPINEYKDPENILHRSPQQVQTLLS
# UniProt Q9P003, sequence (Q9P003 whole entry, looked up): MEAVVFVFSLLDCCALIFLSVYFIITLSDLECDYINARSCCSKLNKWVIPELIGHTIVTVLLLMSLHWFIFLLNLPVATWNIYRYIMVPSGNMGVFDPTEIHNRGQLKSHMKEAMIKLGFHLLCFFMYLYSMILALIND
# UniProt Q96KP4, sequence (Q96KP4 whole entry, looked up): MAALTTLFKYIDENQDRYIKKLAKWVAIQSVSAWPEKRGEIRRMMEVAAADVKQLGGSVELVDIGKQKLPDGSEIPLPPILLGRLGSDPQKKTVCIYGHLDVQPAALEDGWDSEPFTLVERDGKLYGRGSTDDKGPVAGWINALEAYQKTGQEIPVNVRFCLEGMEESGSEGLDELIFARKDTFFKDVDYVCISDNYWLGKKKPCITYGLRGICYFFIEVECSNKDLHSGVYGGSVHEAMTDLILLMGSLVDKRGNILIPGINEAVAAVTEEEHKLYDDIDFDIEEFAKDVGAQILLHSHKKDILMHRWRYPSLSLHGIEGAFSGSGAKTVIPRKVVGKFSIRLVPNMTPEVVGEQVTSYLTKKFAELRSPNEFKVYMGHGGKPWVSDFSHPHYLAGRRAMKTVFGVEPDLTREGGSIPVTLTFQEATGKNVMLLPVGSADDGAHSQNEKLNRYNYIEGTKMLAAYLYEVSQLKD
# UniProt Q9NZN8, sequence (Q9NZN8 whole entry, looked up): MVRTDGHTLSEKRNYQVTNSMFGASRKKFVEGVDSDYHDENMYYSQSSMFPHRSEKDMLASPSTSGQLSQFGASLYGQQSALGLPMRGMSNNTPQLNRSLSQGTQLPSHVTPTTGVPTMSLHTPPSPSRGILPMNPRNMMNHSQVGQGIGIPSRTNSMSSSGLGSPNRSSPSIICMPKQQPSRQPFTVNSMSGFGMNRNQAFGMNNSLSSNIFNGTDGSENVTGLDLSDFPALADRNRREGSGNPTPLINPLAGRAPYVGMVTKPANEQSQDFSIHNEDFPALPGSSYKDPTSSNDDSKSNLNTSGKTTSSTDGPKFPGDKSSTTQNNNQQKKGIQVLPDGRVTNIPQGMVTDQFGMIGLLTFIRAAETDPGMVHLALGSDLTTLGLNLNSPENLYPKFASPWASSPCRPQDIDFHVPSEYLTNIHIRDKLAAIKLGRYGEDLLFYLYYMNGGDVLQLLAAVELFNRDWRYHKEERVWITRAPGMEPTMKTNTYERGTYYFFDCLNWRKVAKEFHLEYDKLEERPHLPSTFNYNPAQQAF
# UniProt O15247, sequence (O15247 whole entry, looked up): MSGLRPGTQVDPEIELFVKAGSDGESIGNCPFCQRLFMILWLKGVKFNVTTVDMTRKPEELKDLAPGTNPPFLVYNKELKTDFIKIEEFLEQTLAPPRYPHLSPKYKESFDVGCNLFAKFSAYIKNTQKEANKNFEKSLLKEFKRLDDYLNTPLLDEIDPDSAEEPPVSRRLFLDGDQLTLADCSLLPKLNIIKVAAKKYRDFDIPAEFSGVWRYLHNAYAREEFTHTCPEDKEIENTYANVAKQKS
# UniProt Q92796, sequence (Q92796 whole entry, looked up): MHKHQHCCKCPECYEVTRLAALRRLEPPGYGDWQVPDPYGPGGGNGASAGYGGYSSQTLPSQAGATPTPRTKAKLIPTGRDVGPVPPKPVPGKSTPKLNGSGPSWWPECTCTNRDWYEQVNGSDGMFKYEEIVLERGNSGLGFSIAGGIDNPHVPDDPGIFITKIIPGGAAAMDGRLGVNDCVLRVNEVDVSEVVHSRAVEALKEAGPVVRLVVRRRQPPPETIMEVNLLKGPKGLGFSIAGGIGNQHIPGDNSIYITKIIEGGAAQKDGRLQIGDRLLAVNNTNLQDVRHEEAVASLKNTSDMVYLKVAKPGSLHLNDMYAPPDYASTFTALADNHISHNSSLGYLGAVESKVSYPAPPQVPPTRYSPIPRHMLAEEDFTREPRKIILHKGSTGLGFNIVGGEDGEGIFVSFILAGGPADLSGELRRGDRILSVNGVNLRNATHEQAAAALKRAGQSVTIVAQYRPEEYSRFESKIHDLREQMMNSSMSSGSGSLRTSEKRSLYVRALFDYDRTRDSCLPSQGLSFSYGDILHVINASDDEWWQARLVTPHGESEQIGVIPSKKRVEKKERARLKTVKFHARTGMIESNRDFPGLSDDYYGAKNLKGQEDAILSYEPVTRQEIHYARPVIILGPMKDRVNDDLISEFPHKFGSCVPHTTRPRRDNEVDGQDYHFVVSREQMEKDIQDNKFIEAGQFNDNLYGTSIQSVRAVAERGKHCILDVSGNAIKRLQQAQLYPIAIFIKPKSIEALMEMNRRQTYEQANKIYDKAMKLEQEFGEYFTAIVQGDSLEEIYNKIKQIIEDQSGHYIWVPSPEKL
# UniProt Q8WUH1, sequence (Q8WUH1 whole entry, looked up): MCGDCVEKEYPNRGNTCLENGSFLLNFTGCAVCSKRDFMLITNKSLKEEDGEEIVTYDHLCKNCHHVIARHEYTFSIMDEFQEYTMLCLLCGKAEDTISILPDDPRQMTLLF
Target,log2 fold change (lapatinib),log2 fold change (pictilisib),log2 fold change (crizotinib),log2 fold change [1],log2 fold change (duvelisib),log2 fold change (gandotinib),log2 fold change (tozasertib),log2 fold change (doramapimod),log2 fold change (bafetinib),log2 fold change [2]
COG7 (UniProt P83436),-0.014,-0.008,-0.025,-0.068,-0.01,-0.059,-0.028,0.028,-0.044,0.058
DMXL1 (UniProt Q9Y485),-0.003,-0.014,-0.021,0.001,0.007,-0.028,0.002,0.039,-0.01,0.026
CNDP2 (UniProt Q96KP4),-0.021,-0.017,-0.008,-0.255 (active),0.037,0.244 (active),-0.062,0.001,-0.002,0.212
CHML (UniProt P26374),-0.006,-0.003,0.022,-0.012,0.006,0.013,-0.004,-0.025,0.094,0.004
CSNK2B (UniProt P67870),-0.052,0.023,-0.073,0.027,-0.053,0.016,0.004,0.022,0.064,-0.05
DDB2 (UniProt Q92466),-0.03,-0.025,-0.025,-0.01,0.014,0.046,-0.026,0.05,0.023,0.008
DPH5 isoform 5 (UniProt Q9H2P9),0.009,0.025,0.126,-0.019,0.128,0.495 (active),0.005,-0.024,0.143,0.101
DCUN1D4 isoform 3 (UniProt Q92564),0.072,0.046,-0.02,0.001,0.02,-0.104,-0.009,0.004,-0.003,-0.039
DCP2 (UniProt Q8IU60),-0.027,0.011,0.038,0.021,-0.011,-0.148,0.018,0.01,-0.062,-0.041
DIAPH3 (UniProt Q9NSV4),0.068,0.005,0.003,0.039,-0.043,-0.102,-0.017,0.036,-0.075,0.135
CNOT2 (UniProt Q9NZN8),-0.027,-0.014,-0.023,0.111,-0.008,-0.093,0.001,-0.01,0.024,-0.005
CSTF2 (UniProt P33240),-0.006,-0.049,0.003,-0.025,0.044,0.051,0.033,0.036,0.03,-0.001
COPZ1 isoform 4 (UniProt P61923),0.161,0.062,0.09,0.083,-0.022,-0.066,0.028,-0.044,-0.048,-0.088
CLIP1 isoform 2 (UniProt P30622),0.066,–,0.018,-0.103,-0.053,0.135,0.047,0,0.031,0
CTPS1 (UniProt P17812),-0.007,-0.015,-0.044,0.004,-0.003,-0.052,-0.004,0.005,0.078,0.015
DIAPH1 (UniProt H9KV28),0.003,0.087,-0.047,-0.039,–,0.199,0.049,0.099,-0.171,0.158
COG6 (UniProt Q9Y2V7),0.012,-0.019,-0.104,-0.137,0.014,-0.115,-0.011,0.037,-0.071,0.142
CYP4V2 (UniProt Q6ZWL3),0.049,-0.441 (active),0.12,–,0.031,–,–,0.027,0.177,–
CNIH4 (UniProt Q9P003),0.005,-0.139,-0.055,–,0.092,–,-0.06,-0.082,-0.248,–
DENND1B (UniProt Q6P3S1),0.1,0.096,-0.019,0.003,-0.08,-0.194,–,-0.072,0.154,-0.03
CLIC2 (UniProt O15247),-0.057,–,-0.002,-0.037,-0.039,-0.015,-0.016,-0.022,-0.009,0.005
DDX4 (UniProt Q9NQI0),-0.045,0.035,–,-0.481 (active),0.02,0.132,0.078,–,-0.167,0.174
DLG3 isoform 2 (UniProt Q92796),0.008,0.073,-0.01,-0.047,0.125,0,0.097,0.043,0.055,0.065
CNOT4 isoform 9 (UniProt O95628),-0.006,-0.014,0.077,-1.01 (active),-0.009,0.298,0.04,-0.184,-0.031,0.271
DHRS13 (UniProt Q6UX07),0.048,-0.052,-0.048,–,0.185,–,–,0.087,-0.113,–
CORO7 isoform 3 (UniProt P57737),0.009,-0.016,-0.063,0.06,0.004,-0.119,0.005,0.013,0.001,-0.067
CNST (UniProt Q6PJW8),0.005,0,0.031,-0.022,-0.007,0.033,0.019,0.005,0.033,0.025
CHURC1 isoform 2 (UniProt Q8WUH1),0.012,0.043,-0.047,0.026,0.049,-0.014,-0.032,-0.01,-0.019,-0.001
CRLS1 (UniProt Q9UJA2),-0.003,-0.107,-0.086,0.084,–,-0.105,–,-0.062,-0.437,-0.176
DONSON (UniProt Q9NYP3),-0.012,-0.019,-0.012,-0.32,0.007,0.196,–,0.07,-0.033,-0.157
